Laboratory results: PubChem BioAssay AID1671190 (National Center for Advancing Translational Sciences (NCATS), 2021)
Out of some 580,000 compounds screened, about 6,100 (1.1%) were called active. Roughly 15% stayed inconclusive and do not appear here. The entries come from a sample that favours actives as a whole. A call without a number means that no potency is given here. A number with no mark means an inactive call. Calls follow the shape of the dose curve; as a rule, active = well fitted inhibition curve with a large enough effect; inconclusive = small, poorly fitted or top-dose-only effect, or another doubt; inactive = no such curve, though single readings can be large or run the other way.

These compounds were tested against Polyunsaturated fatty acid lipoxygenase ALOX12 (Homo sapiens) (UniProt P18054) (assay: Primary qHTS assay for inhibitors of human arachidonate 12S-lipoxygenase (ALOX12): Round 2). Conditions: purified 12hLO, xylenol orange hydroperoxide absorbance; series mostly up to 108 µM.
Outline: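 Purified human 12hLO at 150 nM in 25 mM Hepes, 0.01% Triton X-100, pH 7.0, preincubated 15 min at room temperature with compound. Reaction started with 40 uM arachidonic acid, 30 min at room temperature. Hydroperoxide measured by Fe-xylenol orange, 573/405 nm absorbance ratio.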
Potency is read from the fitted curve at half-maximal effect.

Chain of Polyunsaturated fatty acid lipoxygenase ALOX12 (Homo sapiens) (P18054 whole entry, looked up): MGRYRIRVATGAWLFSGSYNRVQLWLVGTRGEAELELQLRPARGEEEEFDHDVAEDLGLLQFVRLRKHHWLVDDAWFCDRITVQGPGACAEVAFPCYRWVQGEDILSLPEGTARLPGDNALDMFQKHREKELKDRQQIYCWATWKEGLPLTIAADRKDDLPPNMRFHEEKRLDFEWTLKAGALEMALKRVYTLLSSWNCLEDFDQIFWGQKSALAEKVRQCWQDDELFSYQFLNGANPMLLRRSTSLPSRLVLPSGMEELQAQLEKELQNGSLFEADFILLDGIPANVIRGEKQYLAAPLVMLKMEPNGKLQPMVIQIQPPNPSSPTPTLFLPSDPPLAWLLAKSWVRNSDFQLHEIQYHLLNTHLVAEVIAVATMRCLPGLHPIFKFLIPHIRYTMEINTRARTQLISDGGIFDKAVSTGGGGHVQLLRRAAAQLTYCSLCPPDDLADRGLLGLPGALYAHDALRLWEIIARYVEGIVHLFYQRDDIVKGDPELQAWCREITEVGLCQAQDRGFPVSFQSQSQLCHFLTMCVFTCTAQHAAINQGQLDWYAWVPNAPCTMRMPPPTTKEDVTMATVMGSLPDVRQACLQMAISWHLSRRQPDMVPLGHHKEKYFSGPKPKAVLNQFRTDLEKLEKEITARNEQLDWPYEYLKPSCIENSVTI

Structure (SMILES) | Potency | activity change, negative = inhibition
Cc1oc2cc([N+](=O)[O-])c(O)c([N+](=O)[O-])c2c1C(=O)c1ccc(Br)cc1 | 28.2 µM (active) | –
O=C(O)COc1ccc2c(=O)c(Oc3ccc(Cl)cc3)coc2c1 | 12.6 µM (active) | –
Cn1nc(C2CCN(C(=O)c3cccc(Cl)c3)CC2)[nH]c1=O | inactive | –
O=c1cc(-c2cccnc2)nc2n(Cc3cccc(F)c3)c3ccccc3n12 | inactive | –
COC(=O)c1ccc(OCc2cccc(C#N)c2)c(OC)c1 | inactive | –
CCC(=O)Nc1ccccc1-c1nc2ccccc2n(CC(=O)Nc2ccc(NC(C)=O)cc2)c1=O | inactive | –
CC(=O)SC(CC(=O)c1ccccc1)c1ccccc1 (configuration not stated) | inactive | –
Cc1nc(-c2ccc(OC(F)(F)F)cc2)sc1C(=O)N1CCCC1 | inactive | –
O=C(NC1CC1)c1ccccc1OCC1CCCN(Cc2ccncc2F)C1 (configuration not stated) | inactive | –
COc1cc(Cl)c(C)cc1NC(=O)Cn1nc(-c2cccs2)oc1=O | inactive | –
Fc1ccc(OC2CN(Cc3cccnc3)C2)c(F)c1 | – | 10.3% [at 12.5 µM]
CC(C)NC(=O)NC(=O)Cn1cnc2c1c(=O)n(C)c(=O)n2C | inactive | –
CCN(CC(=O)NC(C)C)C(=O)Cn1c(=O)c2c(ncn2CC(C)C)n(Cc2ccccc2)c1=O | inactive | –
CCCCc1cc(C[C@H]2CNCC[C@H]2CC(=O)N(CC)CC)no1 | inactive | –
CCc1nn2c(=O)cc(CNc3cc(F)ccc3F)nc2s1 | inactive | –
O=C(NC1CCS(=O)(=O)C1)c1cc2sccc2n1Cc1ccccc1 (configuration not stated) | inactive | –
CC(C)NC(=S)NN=C1CCCCCCCCCCC1 | 35.5 µM (active) | –
O=C(OC12CC3CC(CC(C3)C1)C2)c1ccc(NCc2cc(O)ccc2O)cc1 | 31.6 µM (active) | –
C=C(Br)CNCc1ccccc1 | inactive | –
Cc1sc2ncnc(Sc3nnc(-c4ccccc4F)n3C)c2c1C | inactive | –
C=CCNC(=O)CSc1nc(-c2ccccc2)c(-c2ccccc2)o1 | inactive | –
O=C1COc2ccc(C(=O)COC(=O)c3nn(Cc4ccccc4)c(=O)c4ccccc34)cc2N1 | inactive | –
CN(c1ccccc1)c1cc(=O)c2ccnc(-c3ccc(CO)cc3)c2o1 | inactive | –
CCOC(=O)c1c(C)oc2ccc(N(C(=O)c3ccncc3)S(=O)(=O)c3ccc(CC)cc3)cc12 | inactive | –
Cn1c(=O)c2c(nc(Cl)n2CC(=O)N(C2CCCC2)C2CCS(=O)(=O)C2)n(C)c1=O (configuration not stated) | inactive | –
CCOc1ccc(CNS(=O)(=O)c2ccc(-c3ccc(=O)[nH]n3)o2)cc1 | inactive | –

Structure (SMILES) | Potency | activity change, negative = inhibition
Cc1ccccc1-c1cc(-c2ccccc2C)[nH]n1 | inactive | –
CCCCc1nc2sc(C(=O)OCC)c(N)c2c2c1COC(C)(C)C2 | inactive | –
CCC(Oc1ccc(Br)cc1)C(=O)O (configuration not stated) | inactive | –
Cc1cccc(NC(NC(=O)C(C)C)(C(F)(F)F)C(F)(F)F)c1 | inactive | –
COc1cccc(S(=O)(=O)N2CCCCCCNC(=O)[C@@H]3CCC[C@@H]32)c1 | inactive | –
CCOc1c(Br)cc(/C=C/C(=O)c2ccc(OC)c(OC)c2)cc1OC | inactive | –
N#Cc1cccc(NC(=S)NCCc2ccccc2)c1 | inactive | –
O=C(Nc1ccc2nc(SCC(=O)N3CCCc4ccccc43)sc2c1)c1ccc(F)cc1 | inactive | –
CC1CCCN(CC(=O)Nc2oc3ccccc3c(=O)c2-c2ccccc2)C1 (configuration not stated) | inactive | –
O=C(Cn1c(=O)n(CCc2ccccc2)c(=O)c2sccc21)c1ccc(Cl)cc1 | 22.4 µM (active) | –
CCCc1c(C)nc(Nc2nc(C)c3ccc(C)cc3n2)[nH]c1=O | inactive | –
O=C([C@@H]1C[C@H](F)CN1C(=O)Nc1cc(F)cc(F)c1)N1CCCCC1 | inactive | –
Cc1ccc(S(=O)(=O)NCC(C)NS(C)(=O)=O)cc1 (configuration not stated) | inactive | –
Cc1ccc(NC(=O)c2c(NC(=O)CCC(=O)O)sc3c2CCCCC3)cc1 | 20 µM (active) | –
Cn1nc(C(C)(C)C)cc1NC(=O)c1cccc(F)c1 | inactive | –
Cc1ccc(CN(CC(=O)NCC2CCCO2)C2CC2)cc1 (configuration not stated) | inactive | –
CNC(=O)c1cccc(NC(=O)c2cc(C3CC3)nc3ccccc23)c1 | 39.8 µM (active) | –
CCCn1c(=O)c2c(C(F)(F)F)cc(-c3cccs3)nc2n(CCC)c1=O | inactive | –
O=C(O)/C=C/c1ccccc1Cl | inactive | –
CC1CC(=O)Nc2ccccc2N1S(=O)(=O)c1cccs1 (configuration not stated) | inactive | –
O=C(Nc1cccnc1)c1cc(-c2ccc(F)cc2)nc2ccccc12 | inactive | –
COc1ccc(OC(=O)CCc2ccc3c(c2)OCCO3)cc1 | inactive | –
CC(=O)C1=C(C)N(Cc2ccccc2)C(=S)NC1c1cccc(Br)c1 (configuration not stated) | 44.7 µM (active) | –
CC(=O)Oc1ccc(N(C(C)=O)S(=O)(=O)c2ccc3ccccc3c2)cc1Br | inactive | –
CCC1(C)Cc2c(sc3nnn(CC(=O)Nc4ccc(Cl)cc4)c(=O)c23)CO1 (configuration not stated) | inactive | –
CCCn1nnc(NC(=O)c2cc3ccccc3cc2OC)n1 | inactive | –
